In the library only some 3.4% were active in any assay of this set; here they are far more common.
FBPA Giardia inh – inhibitors of Giardia lamblia fructose-1,6-bisphosphate aldolase; Potency, µM (doses to about 59.6 µM), actives largely listed as inhibitors; 290,000 compounds, 0.71% hits; A8B2U2; AID 2451; purified Giardia FBPA; also: nearly all actives have a fitted effect of over 55% in size
Target sequence (A8B2U2 whole entry, looked up): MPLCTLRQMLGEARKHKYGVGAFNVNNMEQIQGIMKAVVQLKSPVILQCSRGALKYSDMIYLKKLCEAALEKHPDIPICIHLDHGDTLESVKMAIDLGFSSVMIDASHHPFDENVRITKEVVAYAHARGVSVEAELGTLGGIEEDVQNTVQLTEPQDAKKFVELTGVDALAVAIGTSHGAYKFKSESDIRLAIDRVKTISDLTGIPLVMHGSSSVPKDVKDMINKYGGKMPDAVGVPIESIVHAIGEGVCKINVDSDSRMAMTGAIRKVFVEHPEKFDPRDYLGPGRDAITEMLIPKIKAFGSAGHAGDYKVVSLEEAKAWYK
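40 nM FBPA preincubated 10 min at RT with compound (up to 57.5 uM final), then substrate plus GAPDH/TPI/NAD/arsenate coupling and diaphorase/resazurin added. Fluorescence read after 20 min at RT, 525/598 nm.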
Sm TGR inh – blocks Schistosoma mansoni thioredoxin glutathione reductase; purified TGR, DTNB reduction, TNB absorbance 405 nm; Q962Y6; Potency, µM (titrated, usually from 114 µM), usual class: inhibitors; 360,000 compounds, 3% hits; also: nearly all actives have a fitted effect of over 60% in size
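Kinetic colorimetric format: TGR-catalysed, NADPH-driven DTNB reduction monitored via TNB absorbance. Enzyme dispensed at 20 nM; compound exposure 15 min at room temperature before reaction start.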
AmpC inh detg – AmpC beta-lactamase inhibition with detergent present | Potency, µM (top dose mostly 114 µM), most hits filed as inhibitors | 370,000 compounds, 0.041% hits | P00811 | AID 485294 | AmpC hydrolysis of nitrocefin, absorbance 480 nm, 0.01% Triton; also: nearly all actives have a fitted effect of over 25% in size
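AmpC (5.3 nM in the dispensed reagent) in 20 mM phosphate pH 7.0 with 0.01% (detergent screen) or 0.0001% Triton X-100 was preincubated with compounds for 15 min at room temperature. Nitrocefin was then added from an 800 uM solution, and hydrolysis was followed at 480 nm.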
AmpC no deterg – AmpC beta-lactamase inhibition without detergent; P00811; 330,000 compounds, 0.52% hits; AmpC nitrocefin hydrolysis, absorbance 480 nm, 0.0001% Triton; Potency, µM (highest dose often 57.1 µM), hits mostly inhibitors; also: nearly all actives have a fitted effect of over 20% in size
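20 mM phosphate pH 7.0 + 0.01% (detergent screen) or 0.0001% Triton X-100; 5.3 nM AmpC reagent; cpd preinc 15 min RT; nitrocefin (800 uM stock) to start; A480 q20 s × 4 min; Activity was normalised to no-enzyme and no-compound control wells.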
RE007 growth inh – less growth of the S. pombe RE007 Vpr strain; 360,000 compounds, 0.21% hits; S. pombe RE007 Vpr strain, BacTiter-Glo ATP luminescence, 24 h; Potency, µM (series often up to 92.2 µM), actives largely listed as inhibitors; active = well fitted falling curve with a large enough effect; inconclusive = small, poorly fitted or top-dose-only effect; inactive = no such curve, though single readings can be large or run the other way; also: nearly all actives have a fitted effect of over 50% in size
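Fission yeast strain RE007, carrying one chromosomally integrated HIV-1 vpr copy, was seeded at OD 0.01 in PMG+AL medium with 23 nL pinned compound. After 24 h at 30 °C and 99% humidity, viability was read by BacTiter-Glo luminescence.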
Hits are given with their value; 0 = inactive; ? = inconclusive; - = not tested or not shown. Unless noted, calls follow the shape of the dose curve; as a rule, active = well fitted curve in the direction sought with a large enough effect; inconclusive = small, poorly fitted or top-dose-only effect, or another doubt; inactive = no such curve, though single readings can be large; an effect the other way counts as inactive or inconclusive.

SMILES	FBPA Giardia inh	Sm TGR inh	AmpC inh detg	AmpC no deterg	RE007 growth inh
Cc1ccccc1N1CCN(CCC(=O)Nc2ccc(F)cc2)CC1	0	40µM	0	0	0
Cc1ccc(S(=O)(=O)Nc2cc3c4c(c2)C(C)C(=O)N4CCC3)cc1 (stereo not given)	-	0	0	0	0
O=C(O)c1ccccc1C(=O)N1CCN(C(=O)c2ccccc2Cl)CC1	0	89µM	0	0	0
COC(=O)c1ccc(C(=O)OC)c(NC(=S)N2CCCCC2C)c1 (stereo not given)	0	0	0	0	0
O=C(CSCc1ccc(Cl)cc1)NCCSCc1ccco1	0	28.2µM	0	0	0
Cc1ccc(C(=O)NC(=S)Nc2ccc(CN3CCOCC3)cc2)cc1	-	?	0	0	0
CCc1cc2c(=O)n(Cc3ccco3)c(SCC(=O)N3CCCc4ccccc43)nc2s1	0	25µM	0	0	0
CCNC(=O)NC(=O)C(C)OC(=O)C(C)(C)Oc1ccc(Cl)cc1 (stereo not given)	0	0	0	0	0
CC(=O)Nc1cc2c3c(cccc3c1)-c1ccccc1-2	-	-	-	-	0
CCOC(=O)N1CCC(NC(=O)CS(=O)(=O)Cc2nc(-c3ccccc3C)oc2C)CC1	0	45µM	?	0	0
Cc1ccc2c(c1)sc[n+]2Cc1ccccc1	0	5.6µM	0	0	0
COc1cccc(-n2c(SCc3cccc(C)c3)nc3c([nH]c4ccccc43)c2=O)c1	-	0	0	-	-
COc1cc(OC)c(C2CC(=O)N3CN(c4ccccc4)CSC3=C2C#N)cc1OC (stereo not given)	?	10µM	0	0	0
C[C@H](NC(=O)[C@H]1N2C(=O)c3ccccc3C2SC1(C)C)C(=O)N1CCN(C)CC1 (stereo not given in full)	0	0	0	0	0
CCN1C=C(Cc2ccc(OC)cc2)C2=C(C1)C(c1ccc(OC)cc1)C(C#N)=C(N)O2 (stereo not given)	0	35µM	0	0	0
CC1(C)CC(=O)C(CC2CCCCC2=O)C(=O)C1 (stereo not given)	0	0	0	0	0
CCCNS(=O)(=O)c1cccc(C(=O)OCc2cc(=O)oc3cc(OC)ccc23)c1	0	0	0	0	0
CCOC(=O)C1=C(C)NC(=O)NC1c1ccc(-c2ccc(F)cc2)o1 (stereo not given)	0	25.1µM	?	0	0
O=C(NC(=S)Nc1ccc(CN2CCOCC2)cc1)c1cccc([N+](=O)[O-])c1	0	89.1µM	0	0	0
CC1(C)CCC2=C(O1)c1ccccc1C(=O)C2=O	1.6µM	-	-	-	-
Oc1cc2c(cc1O)[C@H]1c3ccccc3CN[C@@H]1CC2	0	8.9µM	0	0	-
NC(=O)c1nsc(C(=O)N(c2cccc(F)c2)C(C(=O)NCC2CCCO2)c2c[nH]c3ccccc23)c1N (stereo not given)	0	18µM	0	0	0
CCOC(=O)C1CCN(C(=O)CCCn2c(=O)c3cccn3c3cccnc32)CC1	0	79µM	0	0	0
COc1ccc(-c2ccc(CCC(=O)O)n2-c2cc(OC)ccc2OC)cc1	-	-	-	-	0
C=CCn1c(N2CCCC2)nc2c1c(=O)n(C)c(=O)n2C	0	0	0	0	0
SMILES	FBPA Giardia inh	Sm TGR inh	AmpC inh detg	AmpC no deterg	RE007 growth inh
COC(=O)C1=C(c2cccc(C#N)c2)C[C@@H]2CC[C@H]1N2C(=O)NCc1ccco1	-	35µM	0	0	0
CC(=O)c1ccc(NC(=S)NCCc2ccc(S(N)(=O)=O)cc2)cc1	0	40µM	0	0	0
Cc1cc2oc(=O)cc(CN3CCN(c4ccc(Cl)c(Cl)c4)CC3)c2cc1Cl	-	-	-	-	0
CCOC(=O)C1=C(C)NC(=O)NC1c1ccc(-c2ccc(Cl)cc2)o1 (stereo not given)	0	-	0	0	0
CC(C)(C)c1cc(NC(=O)CCl)n(-c2ccccc2)n1	0	13µM	0	0	0
COc1ccc2c(c1)NC(c1cc(Cl)cc(Cl)c1O)c1cccn1-2 (stereo not given)	0	0	0	0	0
CCOC(=O)N1CCC(NC(=O)CS(=O)(=O)Cc2nc(-c3ccc(OC)cc3)oc2C)CC1	-	?	0	0	0
COc1ccc(N2CC(C(=O)Nc3nnc(SCC(=O)NCc4ccco4)s3)CC2=O)cc1 (stereo not given)	-	28.2µM	0	0	0
COc1cccc(-c2cc(C(=O)Nc3ccccc3)c3ccccc3n2)c1	-	-	-	-	0
Nc1c(N(Cc2ccco2)C(=O)c2cccc(Cl)c2)c(=O)[nH]c(=O)n1Cc1ccccc1	-	39.8µM	0	0	0
O=Nc1c(O)c2ccccc2c2ccccc12	-	-	-	-	45µM

Compound activity as filed in PubChem.
